# ELG1 repair inh – inhibitors of ELG1-dependent DNA repair in HEK293T cells; HEK293T ELG1-luciferase reporter, luminescence, 16 h; DNA damage induced by 5-fluorouridine; Potency, µM (titrated, usually from 46.1 µM), for inactives: at the top dose activity change, negative = inhibition, actives largely listed as inhibitors; actives 2.3% (n = 330,000); AID 504467; note: % is set by controls: 0 for no effect and ±100 for the full control effect; nearly all actives have a fitted effect of over 55% in size
#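 Cells (2,000 per well) received 5-fluorouridine plus test compound or DMSO and were incubated 16 hr at 37 °C, 5% CO2. Luciferase activity was read by luminescence 30 min after ONE-Glo addition; signal suppression marked inhibition of damage-induced ELG1 function.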
# ELG1 genotoxic – genotoxicity induction in ELG1-luciferase HEK293T cells; AID 504466; HEK293T ELG1-luciferase reporter, luminescence, 16 h; Potency, µM (top dose mostly 46 µM), inactives show at the top dose activity change, positive = activation, usual class: activators; actives 1.3% (n = 330,000); note: % of control where 0% means no effect; nearly all actives have a fitted effect of over 60% in size
#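 Luminescence read-out: rising ELG1-luciferase signal, reflecting elevated ELG1 protein under genetic stress, flags genotoxic compounds. Cells were treated for 16 hr at 37 °C before ONE-Glo detection.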
# Rab9 promoter act – activates the Rab9 promoter; Huh7 Rab9 promoter-luciferase reporter, luminescence, 24 h; actives 2.8% (n = 320,000); Potency, µM (top dose mostly 9.22 µM), for inactives: top-dose activation, negative = inhibition, usual class: activators; note: % of control where 0% means no effect; nearly all actives have a fitted effect of over 60% in size
#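 Luminescence read-out: Huh7 cells stably expressing Rab9-luciferase, treated 24 h with compound at 37 °C, then lysed with luciferase reagent for 10 min at ambient before reading.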
# FLuc counter – inhibits or activates purified firefly luciferase, miR-21 counter-screen. purified FLuc, Km substrates, luminescence inhibition. Potency, µM (series often up to 57.5 µM), inactives show top-dose activity change, negative = inhibition, hits mostly inhibitors. actives 6.9% (n = 360,000). AID 588342;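 note: plate controls were vehicle for no effect and reference inhibitor for full effect; nearly all actives have a fitted effect of over 55% in size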
# Target sequence (P08659 whole entry, looked up): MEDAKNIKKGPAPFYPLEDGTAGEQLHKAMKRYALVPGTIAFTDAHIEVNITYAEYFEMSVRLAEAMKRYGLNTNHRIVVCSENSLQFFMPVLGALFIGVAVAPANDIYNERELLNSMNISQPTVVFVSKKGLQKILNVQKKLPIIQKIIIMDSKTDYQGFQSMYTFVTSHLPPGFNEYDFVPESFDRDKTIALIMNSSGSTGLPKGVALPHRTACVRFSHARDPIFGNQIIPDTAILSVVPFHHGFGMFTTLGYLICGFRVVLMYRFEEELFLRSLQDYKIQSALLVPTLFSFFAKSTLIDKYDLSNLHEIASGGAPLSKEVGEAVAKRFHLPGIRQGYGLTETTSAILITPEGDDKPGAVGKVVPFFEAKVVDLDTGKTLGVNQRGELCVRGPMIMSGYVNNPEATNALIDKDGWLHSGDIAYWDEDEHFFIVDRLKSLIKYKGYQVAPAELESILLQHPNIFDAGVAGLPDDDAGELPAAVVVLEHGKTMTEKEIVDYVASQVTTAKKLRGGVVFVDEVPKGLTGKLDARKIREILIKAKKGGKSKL
#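 Biochemical qHTS of compounds, final roughly 60 µM downward over six points, against 10 nM purified firefly luciferase using Km concentrations of substrates (10 uM D-luciferin, 10 uM ATP) in Tris acetate pH 7.5 buffer; luminescence output.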
# SMN2 splice up – SMN2 splice variant enhancement | HEK293 SMN2-luciferase splicing reporter, luminescence, 30-36 h | Potency, µM (doses to about 46.1 µM), inactives show at the highest dose activity change, positive = activation, actives largely listed as activators | actives 2.8% (n = 210,000) | AID 1458; note: % of control where 0% means no effect; nearly all actives have a fitted effect of over 55% in size
#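 HEK293 cells carry an SMN2 minigene-luciferase reporter in which exon 7 inclusion puts luciferase in frame. Cells were seeded at 2000 cells/well, attached for 10-12 hours, then exposed to compounds for 30-36 hours at 37C before ONE-Glo luminescence.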
# NPC1 prom act – activators of NPC1 promoter. Huh7 NPC1 promoter luciferase reporter, 24 h. Potency, µM (highest dose often 9.22 µM), for inactives: top-dose activation, actives largely listed as activators. actives 2.4% (n = 320,000). AID 485313; note: % of control where 0% means no effect; nearly all actives have a fitted effect of over 60% in size
#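 Luminescence read-out of NPC1 promoter-driven luciferase in stably transfected Huh7 cells; compounds delivered in DMSO and left 24 h at 37C, 5% CO2, qHTS titration format.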
# * hit, by the source's call; ? = inconclusive; . = not tested or not shown; [ ] = remark or other dose. Hits are enriched below; roughly 9.3% of the tested compounds scored in any of these assays. Calls come from the whole dose curve; as a rule, active = well fitted curve in the direction sought with a large enough effect; inconclusive = small, poorly fitted or top-dose-only effect, or another doubt; inactive = no such curve, though single readings can be large; an effect the other way counts as inactive or inconclusive. Potency is the fitted concentration of half-maximal effect.
SMILES,ELG1 repair inh,ELG1 genotoxic,Rab9 promoter act,FLuc counter,SMN2 splice up,NPC1 prom act
Cc1ccc(NC(=O)c2oc3ccccc3c2NC(=O)C2CCCO2)cc1C (configuration not stated),?,7.3%,2.51µM*,?,12.6µM*,2.82µM*
Fc1ccc(NC(=S)NCc2ccccc2Cl)cc1,-16.1%,-3.2%,-1.1%,0.9%,?,-1.9%
CC(=O)Nc1ccc2c(c1)ncn2C,?,5.8%,-3.3%,5.3%,-31.0%,-0.7%
Cc1ccc(Cl)cc1-n1ncc2c(NC3CCCCCC3)ncnc21,.,.,.,-0.4%,.,.
CCCc1ccc(C(=O)NC(=O)c2ccccc2O)cc1,?,5.7%,?,0.601µM*,.,?
O=C(/C=C/c1ccccc1)NC(=O)c1ccccc1O,?,?,?,1.69µM*,.,?
Cc1ccc2[nH]c3c(N4CCc5ccccc5C4)ncnc3c2c1,?,-16.0%,-21.0%,?,-37.1%,-21.5%
Nc1cccc(CCc2nc3cc4ccccc4cc3[nH]2)c1,?,18.4µM*,1.58µM*,19µM*,5.62µM*,26.9%
C=CCn1c(=O)c2ccccc2n2c(SCC(=O)O)nnc12,4.4%,0.3%,-0.2%,0.5%,.,2.5%
CC(C)(C)CC(=O)Nc1ccc(-c2nnc3n2CCCCC3)cc1,-2.9%,3.2%,7.5%,1.1%,.,-3.4%
O=C(COC(=O)c1ccccc1F)NCc1ccc2c(c1)OCO2,0.0%,-0.5%,.,.,.,.
CCOC(=O)c1cccc(NC(=O)/C=C/c2cccc([N+](=O)[O-])c2)c1,-22.5%,1.8%,16.1%,-11.0%,-22.2%,-0.5%
CCOC(=O)C1CCCCN1C(=O)c1ccc2nc(Cc3ccc(OC)cc3)oc2c1 (configuration not stated),-5.9%,-3.6%,-6.6%,-13.4%,.,0.5%
O=c1c2cn[nH]c2[nH]c(=S)n1-c1ccccc1F,?,6.51µM*,?,1.2µM*,14.1µM*,2.82µM*
COC(=O)c1ccccc1NC(=S)N(Cc1ccc2c(c1)OCO2)Cc1cc2cccc(C)c2[nH]c1=O,11.6µM*,-3.0%,-4.3%,-1.0%,9.1%,-3.2%
COc1ccc(OC)c(NC(=O)COCc2cc(-c3ccc(F)cc3)on2)c1,.,.,.,-3.3%,.,.
O=C(/C=C/c1ccc(Cl)cc1)Nc1nccs1,?,?,0.316µM*,1.35µM*,3.98µM*,0.631µM*
COC(=O)C1CCN(C(=O)c2oc3c(Cl)cc(C)cc3c2C)CC1,?,?,0.631µM*,10.7µM*,.,0.794µM*
CC(C)C(=O)Nc1ccc(C(=O)Nc2nnc(C(C)C)s2)cc1,?,12.1%,?,?,.,23.3%
CCOC(=O)C1CCCCN1C(=O)/C(=C/c1ccc(OC)cc1)c1ccc(OC)c(OC)c1 (configuration not stated),18.3µM*,-8.3%,.,.,.,.
Cc1c(CC(=O)O)c(=O)oc2c(C)c(OCc3ccccc3)ccc12,0.7%,0.2%,-3.2%,?,.,-3.8%
Cc1ccc(C(OCC(O)CN2CCCCC2)c2ccccc2)cc1 (configuration not stated),-1.3%,-2.8%,-1.0%,0.2%,.,2.7%
Cc1[nH]n(-c2ccccc2)c(=O)c1N=Nc1ccc(F)cc1,?,?,?,2.69µM*,.,27.7%
COc1ccc(CCNC(=O)c2ccc(CNS(=O)(=O)c3cccc(Cl)c3)cc2)cc1OC,23.1µM*,-7.8%,6.5%,-1.1%,-38.6%,-4.3%
O=C1[C@@H]2Cc3c([nH]c4ccccc34)[C@@H](c3ccccc3)N2C(=O)[C@@H]2Cc3c([nH]c4ccccc34)[C@@H](c3ccccc3)N12,18.3%,12.7%,-10.3%,2.7%,?,-8.0%

# Assay outcomes: PubChem BioAssay, National Center for Advancing Translational Sciences (NCATS)
